Test in all cases: yeast three-hybrid, YBZ-1, SC-Leu-His + 0.5 mM 3-AT, 4 days
Holding throughout (settings): tags: N-Gal4 AD-HA kept; label: inside an RPR1-promoter hybrid RNA with tandem MS2 sites; ssRNA

The target in one assay is PUM1 PUF domain R1-KKR (Homo sapiens, UniProt Q14671 828-1176, S863K;R864K;Q867R). In outline: (§1)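 Pumilio-1 PUF domain libraries, randomized (NNK) at the three base-contacting residues of each repeat, were co-expressed with matching RNA elements from a centromeric plasmid in strain YBZ-1 (LexA–MS2 coat fusion, HIS3 reporter). Transformants were plated on SC-Leu (input) and SC-Leu-His + 0.5 mM 3-AT (selection) for four days, and repeat regions were PCR-amplified and Illumina-sequenced. The interaction score is the log2 change in variant frequency from input to selection, with pseudocount 1 where absent.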

The next assay addresses PUM1 PUF domain R4-SRR (Homo sapiens, UniProt Q14671 828-1176, N971S;H972R;Q975R). In outline: as §1
For another assay, the target named is T1, PUM1 PUF domain R6-TYR (Homo sapiens, UniProt Q14671 828-1176, N1043T;Q1047R).
T1 sequence: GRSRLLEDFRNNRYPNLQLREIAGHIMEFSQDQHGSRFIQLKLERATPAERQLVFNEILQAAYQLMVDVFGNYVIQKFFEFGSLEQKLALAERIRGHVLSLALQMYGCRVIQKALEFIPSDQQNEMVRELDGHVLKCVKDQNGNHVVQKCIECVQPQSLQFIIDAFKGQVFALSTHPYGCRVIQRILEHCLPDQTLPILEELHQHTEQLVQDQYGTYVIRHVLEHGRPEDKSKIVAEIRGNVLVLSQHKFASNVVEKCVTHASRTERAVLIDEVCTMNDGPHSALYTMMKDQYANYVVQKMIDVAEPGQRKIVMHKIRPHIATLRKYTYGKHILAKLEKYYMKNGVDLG
The essentials: as §1

The target in another assay is PUM1 PUF domain R3-RPA (Homo sapiens, UniProt Q14671 828-1176, C935R;R936P;Q939A). In outline:
as §1

Turning to “GGCUAGAACUAGUGGAUCCCCCGGCGCCCGGCGGCUCGAGCCCGGGUAAGUGUAAAUCGUCUGCAUGCCGCCGGGCGCCAUGCCUGCAGGUCGACUCUAGAAAACAUG”, the binding signal with PUM1 PUF domain R1-KKR was 6.78 log2 enrichment (interaction score).
On to “GGCUAGAACUAGUGGAUCCCCCGGCGCCCGGCGGCUCGAGCCCGGGUAAGUGUACAUAGUCUGCAUGCCGCCGGGCGCCAUGCCUGCAGGUCGACUCUAGAAAACAUG”, for which the binding signal in the assay with PUM1 PUF domain R4-SRR is 4.09 log2 enrichment (interaction score).
“GGCUAGAACUAGUGGAUCCCCCGGCGCCCGGCGGCUCGAGCCCGGGUAAGUGCAAAUAGUCUGCAUGCCGCCGGGCGCCAUGCCUGCAGGUCGACUCUAGAAAACAUG”: the binding signal with PUM1 PUF domain R6-TYR was 5.11 log2 enrichment (interaction score).
For “GGCUAGAACUAGUGGAUCCCCCGGCGCCCGGCGGCUCGAGCCCGGGUAAGUGUAAUUAGUCUGCAUGCCGCCGGGCGCCAUGCCUGCAGGUCGACUCUAGAAAACAUG”, the binding signal with PUM1 PUF domain R3-RPA was 3.99 log2 enrichment (interaction score).

(Values after paper PMC8384837, “Expanding the binding specificity for RNA recognition by a PUF domain”.)
